# Source: PubChem (The Scripps Research Institute Molecular Screening Center)
# TEAD-YAP inh: TEAD-YAP interaction inhibition; inhibition, % at 9.12 µM; AID 1259422; actives 1.4% (n = 640,000); HEK-TIYL cells, TEAD-Gal4/YAP UAS-luciferase luminescence; in the data active means inhibition above about 32%;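 further: 0% = median of test compound wells and 100% = reference inhibitor wells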
# GPR151 ag: activators of human GPR151 | Q8TDV0 | PathHunter beta-arrestin GPR151 cells, luminescence | activation, % at 11.2 µM | actives 1% (n = 650,000) | AID 1508602; in the data active means activation above about 4.9%;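 further: 0% = median of compound wells and 100% = cells with positive control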
# Target sequence (Q8TDV0 whole entry, looked up): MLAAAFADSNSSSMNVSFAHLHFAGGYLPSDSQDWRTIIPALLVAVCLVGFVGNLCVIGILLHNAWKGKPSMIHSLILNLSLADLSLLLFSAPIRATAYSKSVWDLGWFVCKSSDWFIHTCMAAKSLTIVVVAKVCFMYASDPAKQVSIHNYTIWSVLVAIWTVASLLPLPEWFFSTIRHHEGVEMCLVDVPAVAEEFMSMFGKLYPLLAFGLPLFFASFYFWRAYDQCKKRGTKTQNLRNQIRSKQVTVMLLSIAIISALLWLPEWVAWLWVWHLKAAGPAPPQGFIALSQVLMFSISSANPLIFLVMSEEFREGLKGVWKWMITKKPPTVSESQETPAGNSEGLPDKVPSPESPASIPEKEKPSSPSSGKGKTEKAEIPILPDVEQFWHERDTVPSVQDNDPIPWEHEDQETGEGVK
# MITF primary: inhibitors of human MITF; O75030; AlphaScreen MITF homodimerization, bead proximity signal; inhibition, % at 2.6 µM; actives 0.91% (n = 650,000); in the data active means inhibition above about 50%;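 further: 0% = vehicle wells with protein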
# FBW7 act: human FBW7 E3 ligase activation, primary screen; Q969H0; AlphaScreen FBW7–phospho-cyclin E peptide binding, activator screen; normalized activity (activation), % at 26.1 µM; actives 0.13% (n = 650,000); AID 1259310; in the data active means normalized activity above about 1.9%;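 further: purified mutant Fbw7 with reduced substrate affinity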
# * hit, by the source's call. Rows were chosen to be rich in hits. Some 3.4% of all compounds tested hit in one or more screens of this group.
SMILES,TEAD-YAP inh,GPR151 ag,MITF primary,FBW7 act
O=C(CSCc1ccc([N+](=O)[O-])cc1)Nc1ccc(Br)cc1C(=O)O,-2,0,-6,0
O=C(CSc1nnc(CN2C(=O)c3cccc4cccc(c34)C2=O)n1-c1ccccc1)NCCCN1CCOCC1,-4,0,-9,0
CC(C)n1cnc2c(NCCO)nc(-c3cccc(N)c3)nc21,-5,4,12,0
O=C(N/N=C/c1ccccn1)c1cccc2ccccc12,-29,-1,4,0
COc1ccc(OC)c(C2C(C#N)=C(N)Oc3c2ccc2ccccc32)c1 (centres undefined),51*,-2,5,0
O=C(CN(Cc1ccccc1)S(=O)(=O)c1cc(Cl)ccc1Cl)N1CCCC1,-2,3,22,0
O=C(Nc1ccc(-c2ccn[nH]2)cc1)c1cccnc1,79*,-10,-4,0
CN1CCCN(Cc2ccc(Cl)c(Cl)c2)CC1,9,0,32,0
CCn1c(=O)c2c(nc3n2CC(C)CN3c2cccc(OC)c2)n(C)c1=O (centres undefined),2,1,0,0
FC(F)(F)c1ccc(Cn2cnc3c(NCc4nc5ccccc5[nH]4)nc(Nc4ccccc4)nc32)cc1,41*,3,5,0
O=C(Nc1cccc(OC(=O)c2ccc(Cl)cc2)c1)c1ccc([N+](=O)[O-])cc1,32*,1,-14,0
OC1CCN(c2cc(F)cc(-c3ccnc(Nc4ccc(-n5cnc(-c6ccccn6)n5)cc4)n3)c2)CC1,85*,1,3,0
COc1cc(-c2cnc3ccc(N[C@H](CO)C(C)C)nn23)ccc1O,93*,0,-12,0
CCN(CC)S(=O)(=O)c1ccc(OC)c(NC(=O)c2ccccc2Br)c1,-7,1,-7,0
COc1ccc(NC(=O)c2cc(-c3ccncc3)nc3ccccc23)cc1,40*,0,-2,0
O=C(Nc1ccc(I)cc1)c1cc([N+](=O)[O-])ccc1Cl,38*,-1,-18,0
Cc1cccn2c(CN3CCC[C@H]3CO)c(C(=O)N(C)CCc3ccccc3)nc12,1,0,1,0
COc1ccccc1C(NC(=O)C(C)C)c1ccc2cccnc2c1O (centres undefined),73*,-1,23,-2
COC(=O)c1ccc(NC(=O)c2ccc(OC)c([N+](=O)[O-])c2)cc1,-2,-3,21,3.7*
CCc1ccc(-c2cc(C(=O)N3CCN(Cc4ccccc4)CC3)c3ccccc3n2)cc1,65*,0,17,0
C[n+]1ccccc1/C=C\c1ccccc1O,3,0,3,0
CCOC(=O)CN(C)Cc1ccc(OC)cc1OC,-9,0,-1,0
COc1ccc(CCNc2nc(Nc3ncccn3)nc3c2ncn3C(C)C)cc1,20,1,9,0
OCC1CCCN1c1nc(NCc2nc3ccccc3[nH]2)c2ncn(-c3ccsc3)c2n1 (centres undefined),72*,0,25,0
CCCOc1ccc(COC2C(C3COC(C)(C)O3)OC3OC(C)(C)OC32)cc1 (centres undefined),13,-1,11,0
SMILES,TEAD-YAP inh,GPR151 ag,MITF primary,FBW7 act
Cc1ccccc1-n1nnnc1Sc1ccc([N+](=O)[O-])c2cnccc12,44*,1,-7,0
O=C(Cc1ccccc1)Nc1ccnn1C1CCN(C2CCSCC2)CC1,1,0,-15,0
CC(=O)NC(C)CCc1ccc(-c2csc(N)n2)cc1 (centres undefined),36*,-2,5,0
O=C(Nc1ccc2[nH]ncc2c1)c1ccc(OC2CCOCC2)nc1,48*,0,21,0
NNC(=O)/C(=C\c1ccco1)NC(=O)c1ccccc1,35*,0,-5,0
CCOC(=O)COc1ccc(S(=O)(=O)Nc2ccc(Br)cc2)cc1,4,3,-2,0
O=C1CCCC2=C1C(c1cccc(Cl)c1)Nc1ccc(C(=O)c3ccccc3)cc1N2 (centres undefined),70*,0,4,0
O=C1CC(Cc2ccccc2)C(=O)N1c1ccc(F)cc1 (centres undefined),-3,1,1,0
CCN(Cc1ccccc1)c1ccc(/C=N/Nc2ncnc(N)c2[N+](=O)[O-])cc1,37*,-4,12,-1
COc1cccc(-n2c(=O)[nH]c3nc(-c4ccncc4)cnc32)c1OC,6,-1,1,0
CCn1c(N/N=C/c2ccc(F)cc2)nc2c1c(=O)[nH]c(=O)n2C,-5,0,-17,0
CCOC(=O)CSc1nc(C2CC2)nc2sc(C)c(C)c12,-2,-1,20,0
CC(C)N(CCNc1nc(-c2cccc(N)c2)nc2c1ncn2C(C)C)C(C)C,53*,1,-7,0
CCOc1ccc(CNC(=O)Cc2cn(C)c3ccccc23)cc1,5,0,18,0
CCC(CO)Nc1ccc2ncc(-c3cccc(CO)c3)n2n1 (centres undefined),48*,0,-14,0
OCc1ccccc1-c1cnn2c(N3CCOCC3)ccnc12,94*,-4,12,0
COc1ccc(OC)c(S(=O)(=O)NCc2cccnc2)c1,0,-1,-5,0
O=C(OC[C@H]1O[C@H](OC(=O)c2cc(O)c(O)c(OC(=O)c3cc(O)c(O)c(O)c3)c2)[C@H](OC(=O)c2cc(O)c(O)c(OC(=O)c3cc(O)c(O)c(O)c3)c2)[C@@H](OC(=O)c2cc(O)c(O)c(OC(=O)c3cc(O)c(O)c(O)c3)c2)[C@@H]1OC(=O)c1cc(O)c(O)c(OC(=O)c2cc(O)c(O)c(O)c2)c1)c1cc(O)c(O)c(OC(=O)c2cc(O)c(O)c(O)c2)c1,4,0,112*,0
Cc1nc(C#N)c(N/N=C/c2ccc(N(C)C)cc2)o1,33*,-2,3,0
Cc1cc(Nc2cc3ccccc3cc2O)n2ncnc2n1,65*,-1,-3,0
NCCOc1cc(C(=O)Nc2ccc3[nH]ncc3c2)ccn1,72*,-1,5,1
O=c1c2c(nc3cc(-c4ccco4)[nH]n13)CCS2,-29,-2,89*,0
COc1ccc(C(C)=O)cc1CC(=O)O,-5,0,-1,0
O=C1CC(c2ccccc2)CC(O)=C1C=NCc1ccccc1Cl (centres undefined),51*,2,7,0
COC(=O)C(C)NC(=O)C(Cc1ccccc1)NC(C)=O (centres undefined),-3,0,9,0
SMILES,TEAD-YAP inh,GPR151 ag,MITF primary,FBW7 act
O=C(/C=C/Nc1cccc2cccnc12)c1ccccc1,-51,-1,16,0
CCOC(=O)c1[nH]c(C)c(C(=O)Nc2cccc(C)c2C)c1C,42*,1,8,0
C=C(C)CN1CCN(c2c(CC)c(C)c(C#N)c3nc4ccccc4n23)CC1,6,0,10,0
O=C(Nc1ccc(OC(F)(F)C(F)F)cc1)c1ccccc1O,-5,-3,-5,0
CN1CCN(Cc2cc3ccccc3[nH]2)CC1CCO (centres undefined),-2,-1,11,0
O=C(NCc1ccccc1)NCc1nc(-c2ccncc2)n[nH]1,2,1,6,0
Nc1ccc2nc3c(c(Cl)c2c1)CCCC3,33*,1,9,0
